According to PubChem BioAssay (NCATS):
Inconclusive results are not listed. Entries that show only a call come without a potency. Active and inactive are the calls of the source. The call rests on the fitted dose curve.

assay: Primary qHTS for inhibitors of MERS-S pseudo-typed particle cell entry (AID 1479149); conditions: MERS-S pseudotyped particle entry, luciferase; series mostly up to 57.1 µM; further: nearly all actives have a fitted effect of over 60% in size

SMILES | Potency
COc1cccc(N(C)C(=S)Oc2ccc3c(c2)CCCC3)n1 | inactive
C[N+]1(CC2COC(c3ccccc3)(c3ccccc3)O2)CCCCC1 (configuration not stated) | inactive
CCCNC(C)(C)COC(=O)c1ccccc1 | inactive
Nc1ccc(S(=O)(=O)Nc2nccs2)cc1 | inactive
NC(N)=NC(=O)c1nc(Cl)c(N)nc1N | inactive
O=C(CCCCCCCCC#CI)Oc1ccccc1 | inactive
Oc1ccc(CCNCCCCCCNCCc2ccccc2)cc1O | inactive
COc1ccc2c(c1)c(CC(=O)OCC(=O)O)c(C)n2C(=O)c1ccc(Cl)cc1 | inactive
CCC(=O)O[C@]1(C(=O)CCl)[C@@H](C)C[C@H]2[C@@H]3CCC4=CC(=O)C=C[C@]4(C)[C@@]3(F)[C@@H](O)C[C@@]21C | inactive
CCCOc1ccc2nc(NC(=O)OC)[nH]c2c1 | inactive
CC1(C)O[C@@H]2C[C@H]3[C@@H]4C[C@H](F)C5=CC(=O)C=C[C@]5(C)[C@H]4[C@@H](O)C[C@]3(C)[C@]2(C(=O)CO)O1 | inactive
Cn1cnc2c1c(=O)[nH]c(=O)n2C | inactive
C[C@]12CC[C@@H]3c4ccc(O)cc4CC[C@H]3[C@@H]1CCC2=O | inactive
O=[N+]([O-])c1nccn1CO[C@@H](CO)[C@H](O)CO | inactive
C[C@]1(Cn2ccnn2)[C@H](C(=O)O)N2C(=O)C[C@H]2S1(=O)=O | inactive
NS(=O)(=O)c1ccc(N2CCCCS2(=O)=O)cc1 | inactive
Cc1ccc(=O)n(-c2ccccc2)c1 | inactive
C[N+](C)(C)CCOC(=O)CCC(=O)OCC[N+](C)(C)C | inactive
Cc1cccc(N(C)C(=S)Oc2ccc3c(c2)CCC3)c1 | inactive
Nc1nc2ncc(CNc3ccc(C(=O)N[C@@H](CCC(=O)O)C(=O)O)cc3)nc2c(=O)[nH]1 | inactive
CC(C)Cc1ccc(C(C)C(=O)OCc2ccccn2)cc1 (configuration not stated) | inactive
CN1CCCN=C1COC(=O)C(O)(c1ccccc1)C1CCCCC1 (configuration not stated) | inactive
CC(C(=O)O)c1ccc2c(c1)Cc1cccnc1O2 (configuration not stated) | inactive
COc1cc(NS(=O)(=O)c2ccc(N)cc2)nc(OC)n1 | inactive

assay: Primary qHTS for Vero E6 cytotoxicity: counterscreen for inhibitors of SARS-S pseudo-typed particle cell entry (AID 1479150); conditions: cell viability; series mostly up to 57.1 µM

SMILES | Potency | outcome
C/C=C/c1ccc(OC)cc1 | inactive | –
CCOC(=O)c1ccc(C#Cc2ccc3c(c2)C(C)(C)CCS3)nc1 | inactive | –
C#C[C@]1(O)CC[C@H]2[C@@H]3CCc4cc(OC)ccc4[C@H]3CC[C@@]21C | inactive | –
C/C(=C(\CCOP(=O)(O)O)SC(=O)c1ccccc1)N(C=O)Cc1cnc(C)nc1N | – | inactive [at 5.34 µM]
OCC(CO)N[C@H]1C[C@](O)(CO)[C@@H](O)[C@H](O)[C@H]1O | inactive | –
CCCc1nc(C)c2c(=O)[nH]c(-c3cc(S(=O)(=O)N4CCN(CC)CC4)ccc3OCC)nn12 | inactive | –
CC(=O)O[C@H]1C[C@@H]2CC[C@@H]3[C@H](CC[C@@]4(C)[C@H]3C[C@H]([N+]3(C)CCCCC3)[C@@H]4OC(C)=O)[C@@]2(C)C[C@@H]1N1CCCCC1 | inactive | –
CCCOc1ccc(C(=O)OCCN(CC)CC)cc1N | inactive | –
C[C@@H](O)[C@H](N)C(=O)O | inactive | –
CN(C)[C@@H]1C(=O)C(C(=O)NCN2CCCC2)=C(O)[C@@]2(O)C(=O)C3=C(O)c4c(O)cccc4[C@@](C)(O)C3C[C@@H]12 (some centres not stated) | inactive | –
C[C@H](N)C(=O)N[C@@H](C)C(=O)NC1[C@H]2CN(c3nc4c(cc3F)c(=O)c(C(=O)O)cn4-c3ccc(F)cc3F)C[C@@H]12 (some centres not stated) | inactive | –
CCOCC(O)COc1ccc(NC(=O)CC[S+](C)C)cc1 (configuration not stated) | inactive | –
C#C[C@]1(O)CC[C@H]2[C@@H]3[C@H](C)CC4=C(CCC(=O)C4)[C@H]3CC[C@@]21C | inactive | –
N[C@H](C(=O)O)[C@@H](O)c1ccc(O)c(O)c1 | inactive | –
COc1cccc(N(C)C(=S)Oc2ccc3c(c2)CCCC3)n1 | inactive | –
C[N+]1(CC2COC(c3ccccc3)(c3ccccc3)O2)CCCCC1 (configuration not stated) | inactive | –
CCCNC(C)(C)COC(=O)c1ccccc1 | inactive | –
Nc1ccc(S(=O)(=O)Nc2nccs2)cc1 | inactive | –
NC(N)=NC(=O)c1nc(Cl)c(N)nc1N | inactive | –

SMILES | Potency | outcome
O=C(CCCCCCCCC#CI)Oc1ccccc1 | inactive | –
Oc1ccc(CCNCCCCCCNCCc2ccccc2)cc1O | inactive | –
COc1ccc2c(c1)c(CC(=O)OCC(=O)O)c(C)n2C(=O)c1ccc(Cl)cc1 | inactive | –
CCC(=O)O[C@]1(C(=O)CCl)[C@@H](C)C[C@H]2[C@@H]3CCC4=CC(=O)C=C[C@]4(C)[C@@]3(F)[C@@H](O)C[C@@]21C | inactive | –
CCCOc1ccc2nc(NC(=O)OC)[nH]c2c1 | inactive | –
CC1(C)O[C@@H]2C[C@H]3[C@@H]4C[C@H](F)C5=CC(=O)C=C[C@]5(C)[C@H]4[C@@H](O)C[C@]3(C)[C@]2(C(=O)CO)O1 | inactive | –
Cn1cnc2c1c(=O)[nH]c(=O)n2C | inactive | –
C[C@]12CC[C@@H]3c4ccc(O)cc4CC[C@H]3[C@@H]1CCC2=O | inactive | –
O=[N+]([O-])c1nccn1CO[C@@H](CO)[C@H](O)CO | inactive | –
C[C@]1(Cn2ccnn2)[C@H](C(=O)O)N2C(=O)C[C@H]2S1(=O)=O | inactive | –
NS(=O)(=O)c1ccc(N2CCCCS2(=O)=O)cc1 | inactive | –
Cc1ccc(=O)n(-c2ccccc2)c1 | inactive | –
C[N+](C)(C)CCOC(=O)CCC(=O)OCC[N+](C)(C)C | inactive | –
Cc1cccc(N(C)C(=S)Oc2ccc3c(c2)CCC3)c1 | inactive | –
Nc1nc2ncc(CNc3ccc(C(=O)N[C@@H](CCC(=O)O)C(=O)O)cc3)nc2c(=O)[nH]1 | inactive | –
CC(C)Cc1ccc(C(C)C(=O)OCc2ccccn2)cc1 (configuration not stated) | inactive | –
CN1CCCN=C1COC(=O)C(O)(c1ccccc1)C1CCCCC1 (configuration not stated) | inactive | –
CC(C(=O)O)c1ccc2c(c1)Cc1cccnc1O2 (configuration not stated) | inactive | –
COc1cc(NS(=O)(=O)c2ccc(N)cc2)nc(OC)n1 | inactive | –
